# Screening data (PubChem BioAssay)
# In the library only some 19% were active in any assay of this set; here they are far more common.
# DT40 TDP1 CPT: DT40-hTDP1 cell growth loss with CPT; chicken DT40 Tdp1-/-;hTDP1 cells + 20 nM CPT, ATP luminescence, 48 h; Potency, µM (highest dose often 46.2 µM), without a hit: top-dose activity change, negative = growth inhibition, most hits filed as inhibitors; hit rate 12% among 420,000; note: potency is the fitted concentration of half-maximal effect; nearly all actives have a fitted effect of over 55% in size
#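 Cell growth measured by CellTiter-Glo luminescence after a minimum 48 h, 37 C compound exposure with 20 nM CPT in Tdp1-knockout DT40 cells stably expressing hTDP1, seeded 400/well; qHTS titration format.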
# TDP1 cell noCPT: qHTS for Inhibitors of human tyrosyl-DNA phosphodiesterase 1 (TDP1): qHTS in cells in absence of CPT; hit rate 15% among 420,000; DT40 Tdp1-/- hTDP1 cells, no CPT, ATP luminescence, 48 h; Potency, µM (highest dose often 46.2 µM), for inactives: at the top dose activity change, negative = growth inhibition, most hits filed as inhibitors; AID 686978, 2013; note: potency is the fitted concentration of half-maximal effect; nearly all actives have a fitted effect of over 55% in size
#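 Chicken DT40 Tdp1-/- cells stably complemented with human TDP1 were seeded at 400 cells/well with DMSO in place of 20 nM camptothecin. After compound pinning, cells grew at least 48 hr at 37 °C; viability read by CellTiter-Glo luminescence.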
# HT1080-NT tox: kills 2HG-producing HT-1080-NT fibrosarcoma cells; HT-1080-NT fibrosarcoma viability, CellTiter-Glo ATP luminescence, 48 h; Potency, µM (highest dose often 46.1 µM), for inactives: top-dose activity, negative = less viability, hits mostly cytotoxic; hit rate 1.6% among 360,000; AID 686970;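 note: NT is the 2HG producing partner of a matched IDH1 knockdown line; potency is the fitted concentration of half-maximal effect; 0% = DMSO-treated cells and -100% = media-only wells without cells; nearly all actives have a fitted effect of over 55% in size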
#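 750 cells/well, RPMI + 5% FBS; 2 h settle, compound pin-transfer, 48 h at 37 degrees C. CellTiter-Glo 10 min RT, luminescence. Normalized to DMSO and media-only wells.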
# IL1B secr inh: inflammasome signaling inhibition, IL-1 beta readout. activity change, % at 57.5 µM. THP-1 LPS/ATP IL-1B secretion, AlphaLISA, 16 h; hits give low values. hit rate 4.7% among 360,000. AID 743279; in the data active = activity change below about -50%; inconclusive = mostly about -30% to -49%
#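 Secreted IL-1B measured by AlphaLISA bead assay after 16 h compound exposure of THP-1 cells; compounds (final up to 57.5 uM) added 1 h before LPS (250 ng/mL) and ATP (1.25 mM) stimulation; lower signal means less secretion.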
# HT1080 IDH1KD tx: kills HT-1080 cells with IDH1 knockdown | HT-1080 IDH1 knockdown viability, ATP luminescence, 48 h | Potency, µM (top dose mostly 46.1 µM), for inactives: top-dose activity, negative = toxicity, usual class: cytotoxic | hit rate 2% among 360,000;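 note: potency is the fitted concentration of half-maximal effect; 0% = DMSO wells and -100% = cell-free medium wells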
#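 After a 2 h attachment period, IDH1KD HT-1080 cells took pin-transferred compound for 48 h at 37 °C; ATP-based luminescence after 10 min room-temperature reagent incubation reported viability.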
# The depositor's hits bear a star; ? = inconclusive; · = no result shown; ! = repeats disagree; [ ] = another dose, or the depositor's remark. Unless noted, calls come from the whole dose curve; as a rule, active = well fitted curve in the direction sought with a large enough effect; inconclusive = small, poorly fitted or top-dose-only effect, or another doubt; inactive = no such curve, though single readings can be large; an effect the other way counts as inactive or inconclusive. Unless noted, % is set by controls: 0 for no effect and ±100 for the full control effect.
SMILES,DT40 TDP1 CPT,TDP1 cell noCPT,HT1080-NT tox,IL1B secr inh,HT1080 IDH1KD tx
Clc1ccc(COC(Cn2ccnc2)c2ccc(Cl)cc2Cl)cc1 (stereo not drawn),23.1µM*,20.6µM*,?,0.0,14.6µM*
C=C(C)C1Cc2c(ccc3c2OC2COc4cc(OC)c(OC)cc4C2C3=O)O1 (stereo not drawn),0.0517µM*,0.103µM*,·,·,·
Cc1ccc2nc3c(cc2c1)CC1(C(=O)N(C)C(=O)N(C)C1=O)C1CCCCN31 (stereo not drawn),0.5%,-32.8%,-0.8%,-17.7,-0.5%
COc1ccc(CCNC(=O)C(=O)NCC2OCCN2S(=O)(=O)c2ccc(Cl)cc2)cc1 (stereo not drawn),?,?,-20.7%,-1.3,-2.3%
C=C1CCC(O)C/C1=C\C=C1/CCCC2(C)C1CCC2C(C)CCCC(C)C (stereo not drawn),23.7µM*,26.6µM*,·,·,·
NCc1cccnc1,12.3%,-11.1%,·,·,·
NC(=O)C(c1ccccc1)(c1ccccc1)[C@@H]1CCN(CCc2ccc3c(c2)CCO3)C1,?,18.8µM*,·,·,·
Cc1ccc2c(c1)C1CN(C)CCC1N2C(=O)COc1ccc(N(C)S(=O)(=O)c2cccs2)cc1 (stereo not drawn),-27.8%,?,-29.1%,-11.3,-17.7%
C[C@H]1CNC(=O)c2c(C(=O)Nc3cccc(Cl)c3)ncn21,-7.2%,?,-15.7%,0.0,-7.5%
CC1CC(C)CN(S(=O)(=O)c2ccc3c(c2)oc(=O)n3CC(=O)N(C)Cc2ccccc2)C1 (stereo not drawn),?,?,-0.4%,17.7,0.4%
CC1=C(C(=O)O)N2C(=O)[C@@H](NC(=O)CCCC(=O)O)[C@H]2SC1,-4.4%,-11.8%,-2.4%,4.1,0.3%
Cc1ccccc1C(=O)Oc1cccc(Nc2ncnc3ccccc23)c1,16.4µM*,13µM*,-18.5%,-8.6,?
Cn1c(=O)n(C)c2cc([N+](=O)[O-])c(N3CCNCC3)cc21,-13.0%,2.9%,-6.8%,11.0,0.4%
CCOc1ccc(C2CC(c3c(O)n(C)c(=O)n(C)c3=O)=NN2)cc1 (stereo not drawn),4.7%,?,0.8%,·,10.7%
O=C(O)CCn1cc(C=C2C(=O)NC(=O)NC2=O)c(-c2cc3ccccc3oc2=O)n1,9.8%,-5.6%,16.3%,10.2,15.5%
COc1ccc(C(=O)CN2CCOCC2)cc1,-21.2%,-4.6%,·,·,·
N#CC1=C(N)C(C#N)(C#N)C(c2ccncc2)C2CN(C(=O)OCc3ccccc3)CC=C12 (stereo not drawn),20.6µM*,16.4µM*,?,?,20.6µM*
O=C(Nc1ccc(Br)cc1)c1nn(C23CC4CC(CC(C4)C2)C3)cc1Br,?,14.6µM*,4.1%,19.7,8.4%
O=C(Oc1ccccc1)N1CCC2(CCN(Cc3ccccc3)CC2)CC1,5.7%,-7.9%,·,·,·
CCCn1cc(C(=O)O)cn1,-20.5%,-1.5%,-3.1%,2.1,-11.9%
COc1cc2c(cc1OC)C1C(=O)c3c(cc4c(c3O)C=CC(C)(C)O4)OC1CO2 (stereo not drawn),1.3µM*,0.731µM*,·,·,·
O=C1NC(=O)N(Cc2ccc(F)cc2)C(=O)/C1=C/c1cccs1,11.6µM*,8.2µM*,?,-100.9*,?
O=C(Cn1c(=O)oc2cc(S(=O)(=O)N3CCCCCC3)ccc21)NCc1ccccc1Cl,9.2µM*,7.31µM*,·,·,·
COC(=O)C1=C(c2cc3ccccc3s2)C[C@@H]2CC[C@H]1N2C(=O)NCc1ccc(F)cc1,?,·,-3.4%,?,?
O=C(c1ccc2c(c1)ncn2C1CCCCC1)N1CCC2(CC1)OCCO2,6.51µM*,4.61µM*,?,45.3,?
SMILES,DT40 TDP1 CPT,TDP1 cell noCPT,HT1080-NT tox,IL1B secr inh,HT1080 IDH1KD tx
COc1ccc(-n2nnnc2C(CCc2ccccc2)N2CCC3(CC2)C(=O)NCN3c2ccccc2)cc1 (stereo not drawn),?,?,?,-67.1*,?
CC(C)NCC(O)c1ccc(N)c(C#N)c1 (stereo not drawn),-8.6%[92.5 µM],-0.7%[92.5 µM],·,·,·
c1cc2c(cc1CN1CCNCC1)OCO2,-16.2%,2.5%,-0.7%,-0.8,2.3%
CNC(=O)COC(=O)c1ccc(-c2nc3ccccc3s2)s1,-26.4%,?,-5.2%,8.4,-0.4%
C[C@H]1Cn2cnc(C(=O)Nc3ccc(CNC(=O)OC(C)(C)C)cc3)c2C(=O)N1,?,13µM*,23.3%,?,1.8%
Cc1ccc2c(c1)C1CN(C)CCC1N2C(=O)COc1ccc(N(C)C(=O)C(C)(C)C)cc1 (stereo not drawn),?,18.4µM*,-2.9%,-76.3*,-0.4%
CCOc1ccc(CCNC(=O)c2cc3c(-c4cccc(OC)c4)nn(C)c3s2)cc1OCC,?,18.4µM*,·,·,·
CCOP(=O)(OCC)c1nc(-c2cccc3ccccc23)oc1NCCc1ccc(OC)cc1,?,?,-20.7%,-54.9*,-9.4%
c1ccc(CNC2CCCCCCC2)cc1 (tested in a mixture with another compound),-26.9%,?,-7.1%,-73.7*,-7.4%
CCc1ccccc1NC(=O)CNCc1ccccc1,13.2%,-3.5%,-8.4%,-9.6,10.5%
Nc1ccc(C2(c3ccc(N)cc3)CN3CCC2CC3)cc1,18.4µM*,13µM*,5.6%,4.3,11.0%
O=P1(NCCCl)OCCC(OO)N1CCCl (stereo not drawn),-39.9%,-14.1%,-4.7%,·,-3.6%
O=C(Oc1ccc2ccc(OC(=O)N3CCCCCC3)cc2c1)N1CCCCCC1,11.6µM*,20.6µM*,4.2%,22.0,1.9%
CC(C)(C)C(=O)N1Cc2cc(N3CCCCC3)ccc2-n2nncc2C1,?,?,9.2%,-4.6,4.7%
COc1ccc(-c2cc(C(F)(F)F)n3nc(C(=O)N4CCC5(CC4)OCCO5)cc3n2)cc1OC,-23.4%,20.6µM*,-6.4%,-8.1,-8.0%
c1ccc(N2[C@@H]3CC[C@H]2c2ccccc2C3)cc1,?,?,18.1%,33.1,3.2%
C[C@H]1CNC(=O)c2c(C(=O)Nc3ccc(CNC(=O)OC(C)(C)C)cc3)ncn21,14.6µM*,9.2µM*,-19.5%,-12.9,-8.9%
CSc1ccc(C(=O)C2CCCN(Cc3cccnc3)C2)cc1 (stereo not drawn),?,?,?,-12.3,-21.5%
CN1CCN(C(=O)O[C@H]2c3nccnc3C(=O)N2c2ccc(Cl)cn2)CC1,9.9%,13.6%,-0.8%,-10.3,4.2%
CN(C)C(=O)Oc1cccc(NC(=O)N2CCOCC2)c1,-19.1%,-3.4%,5.8%,4.2,3.9%
CC(C)(C)OC(=O)NCc1ccc(CNC(=O)c2[nH]cnc2C(=O)Nc2ccccc2F)cc1,13µM*,7.31µM*,-18.2%,-7.3,-27.0%
O=C(COc1cccc(C(F)(F)F)c1)Nc1ccc(S(=O)(=O)N2CCCC2)cc1,23.1µM*,?,-0.2%[9.24 µM],-21.0,?
Cc1ccc(Cl)cc1NC(=O)N(Cc1ccc2c(c1)OCO2)C1CCN(Cc2ccccc2)CC1,?,13µM*,·,·,·
